In the library only some 1.8% were active in any assay of this set; here they are far more common.
bovine MsrA act: activates bovine MsrA enzyme; activation, % at 10.6 µM; hit rate 0.3% among 360,000; purified bovine MsrA, absorbance read-out; in the data active means activation above about 7.5%
NPR2 activator: GC-B (human) receptor activation; P20594; HEK293-GC-B cells, CNP EC30, cGMP TR-FRET; 0% at EC30 CNP, 100% saturating CNP; activation, % at 10 µM; hit rate 0.11% among 370,000; AID 1920062;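 active means activation at 10 µM reaching about 35% in either raw or pattern-adjusted values, limit read from the data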
MsrA inh: inhibits bovine methionine sulfoxide reductase A; purified bovine MsrA, absorbance read-out; inhibition, % at 15.5 µM; hit rate 0.75% among 360,000
NPR1 activator: GC-A (human) enzyme activation; P16066; HEK293 GC-A cells, cGMP TR-FRET, EC30 ANP; 0% at EC30 ANP, 100% saturating ANP; activation, % at 10 µM; hit rate 0.14% among 370,000; AID 1671463; in the data active means activation above about 40%
Target sequence (P16066 whole entry, looked up): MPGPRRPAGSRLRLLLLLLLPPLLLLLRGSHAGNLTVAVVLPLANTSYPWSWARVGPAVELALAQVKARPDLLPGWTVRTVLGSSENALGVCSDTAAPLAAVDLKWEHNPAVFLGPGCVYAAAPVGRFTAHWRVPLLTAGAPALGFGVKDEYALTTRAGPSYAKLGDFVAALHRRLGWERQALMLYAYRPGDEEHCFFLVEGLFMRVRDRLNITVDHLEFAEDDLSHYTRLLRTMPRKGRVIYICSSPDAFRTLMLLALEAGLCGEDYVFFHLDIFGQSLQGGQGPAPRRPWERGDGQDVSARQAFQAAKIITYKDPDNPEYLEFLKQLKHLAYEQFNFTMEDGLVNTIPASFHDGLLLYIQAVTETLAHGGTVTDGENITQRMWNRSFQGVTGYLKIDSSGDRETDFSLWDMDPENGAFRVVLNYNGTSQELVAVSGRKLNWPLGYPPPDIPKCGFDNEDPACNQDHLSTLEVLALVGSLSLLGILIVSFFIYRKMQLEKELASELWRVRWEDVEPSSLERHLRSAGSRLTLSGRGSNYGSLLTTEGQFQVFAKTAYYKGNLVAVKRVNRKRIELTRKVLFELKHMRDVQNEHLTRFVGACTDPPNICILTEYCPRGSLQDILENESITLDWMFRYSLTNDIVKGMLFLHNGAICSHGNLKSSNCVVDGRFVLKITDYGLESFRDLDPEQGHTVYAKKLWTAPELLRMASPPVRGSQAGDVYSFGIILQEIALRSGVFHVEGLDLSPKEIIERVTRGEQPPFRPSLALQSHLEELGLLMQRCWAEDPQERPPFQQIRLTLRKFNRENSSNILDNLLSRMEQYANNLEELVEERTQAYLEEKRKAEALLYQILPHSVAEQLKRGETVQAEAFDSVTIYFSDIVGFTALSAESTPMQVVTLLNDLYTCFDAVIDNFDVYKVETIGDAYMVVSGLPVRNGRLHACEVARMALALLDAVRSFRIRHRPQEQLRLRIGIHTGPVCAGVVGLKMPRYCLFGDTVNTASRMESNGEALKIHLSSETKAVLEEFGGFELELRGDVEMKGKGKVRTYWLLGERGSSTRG
HTR2A ag: mouse HTR2A agonism via beta-arrestin recruitment. hit rate 0.66% among 360,000. AID 624169. activation, % at 7.6 µM. P35363. CHO-K1 mHTR2A beta-arrestin complementation, luminescence; percent of 30 µM serotonin response;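 active means activation above a run cutoff, the mean activation of all tested compounds plus 3 SD, cut at about 14% in these data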
MsrA inh confirm: confirmation of bovine MsrA inhibitors | purified bovine MsrA, absorbance read-out | hit rate 41% among 2,300 | AID 651822 | shares compounds with MsrA inh | inhibition, % at 15.5 µM;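 further: coupled to thioredoxin reductase with NADPH and selenocystamine and DMSO as substrate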
Large screens that a line does not name were inactive (follow-up assays come after a bar, where shown). Unless noted, no stated cut-off is given here; in the data, active means inhibition above about 4.5%; inactive means the rest.

C/C(CC(C)C)=N\Nc1ccc(S(N)(=O)=O)cc1[N+](=O)[O-]	MsrA inh 11 | MsrA inh confirm 5.6
CN(CCc1ccccc1)C(=O)c1cc2ccccn2n1	none (no result: bovine MsrA act, MsrA inh, HTR2A ag)
O=C(N[C@H](C(=O)N1CCC[C@H]1C(=O)NCc1ccccc1)c1ccccc1)c1ccccc1	none (no result: bovine MsrA act, HTR2A ag)
COc1ccc(S[C@]2(C(=O)N3CCN(c4ncccn4)CC3)CC(=O)N(C(=O)C3CC3)[C@@H]2c2ccc(OC)cc2)cc1	none (no result: bovine MsrA act, MsrA inh, HTR2A ag)
Cc1cccc(OC(C)CCN2CCC(C(O)(c3ccccc3)c3ccccc3)CC2)c1 (stereo not given)	none (no result: bovine MsrA act, MsrA inh, HTR2A ag)
O=S(=O)(Nc1cccc(-n2cnnn2)c1)c1cccc(Cl)c1	none
O=c1cccc(-c2ccc3ccccc3c2)o1	MsrA inh 5.0 (no result: bovine MsrA act) | MsrA inh confirm inactive
Cc1cc(NC(=O)c2ccc(NS(=O)(=O)c3ccc(C)c(C)c3)cc2)no1	none (no result: bovine MsrA act, MsrA inh, HTR2A ag)
O=C1CC(C(=O)Nc2ccc(Cl)cc2)S/C(=N\N=C\c2ccco2)N1 (stereo not given)	MsrA inh 5.6 | MsrA inh confirm inactive
CCOc1ccc(CCNC(=O)CN2CCN(Cc3ccccc3F)C2=O)cc1OCC	none
Cc1c(C=N)c(O)n(C)c(=O)c1C#N	MsrA inh 5.2 | MsrA inh confirm 6.6
CS(=O)(=O)Nc1ccc(C(=O)NCCSCc2ccccc2)cc1	none
CCN(/N=C/C=C/c1ccccc1)c1cc(=O)n(C)c(=O)[nH]1	MsrA inh 11 | MsrA inh confirm 11
COc1cc(S(=O)(=O)Nc2ccc(C)cc2)ccc1N=Cc1c(C)c(C#N)c(=O)n(C)c1O	none
COc1cc(/C=N/NC(=O)CSc2n[nH]c(=O)[nH]c2=O)cc(OC)c1O	MsrA inh 4.8 | MsrA inh confirm inactive
Cc1cc(N/N=C/c2ccc(N(C)C)cc2)c2ccccc2n1	MsrA inh 5.0 | MsrA inh confirm inactive
CCN(C(=O)[C@@H]1CC(=O)O[C@@H]1c1ccccc1)c1ccccc1	none (no result: bovine MsrA act, MsrA inh, HTR2A ag)
O=C1CC(C(=O)Nc2ccccc2)S/C(=N\N=C\c2ccco2)N1 (stereo not given)	MsrA inh 5.0 | MsrA inh confirm 5.4
CCC1(c2ccc(F)cc2)NC(=O)N(CC(=O)NC2CCCCCC2)C1=O (stereo not given)	none
CC/C(=C/c1sc2ccc(C)cc2[n+]1CCCS(=O)(=O)[O-])SC	MsrA inh 4.8 (no result: bovine MsrA act, HTR2A ag) | MsrA inh confirm inactive
COC(=O)[C@]12C[C@H](CC(=O)NCc3cccc(C(F)(F)F)c3)C(=O)N(Cc3ccco3)C1=C[C@H](C(C)(C)C)O[C@@H]2C	none (no result: bovine MsrA act, MsrA inh, HTR2A ag)
Cn1c(=O)[nH]c(=O)c2c1nc(N1CCCCCC1)n2CC(N)=O	none
Cc1ccc(-c2nnc(SCC(=O)NNC(=S)Nc3ccccc3)n2C2CCCCC2)cc1	none (no result: bovine MsrA act, MsrA inh, HTR2A ag)
O=C(O)c1ccc(NC2=C/C(=N/S(=O)(=O)c3ccccc3)c3ccccc3C2=O)cc1	MsrA inh 65 | MsrA inh confirm 63
CCOC(=O)c1cnc(SC)nc1Sc1ccccc1Cl	MsrA inh 8.2 | MsrA inh confirm inactive
CCCCSc1nc(SCC(=O)NCc2ccco2)c2c3c(sc2n1)COC(C)(CC)C3 (stereo not given)	none
CCc1ccc(S(=O)(=O)/N=C2\C=C(Nc3cccc(C(=O)O)c3)C(=O)c3ccccc32)cc1	MsrA inh 52 | MsrA inh confirm 53
COC(=O)[C@]12C[C@H](CC(=O)N3CCCC3)C(=O)N(Cc3cccc4ccccc34)C1=C[C@H](C(C)C)O[C@@H]2C1CC1	none (no result: bovine MsrA act, MsrA inh, HTR2A ag)
COc1ccc(S[C@]2(C(=O)N3CCN(c4ncccn4)CC3)CC(=O)N(C(=O)CCc3ccccc3)[C@@H]2c2ccc(OC)cc2)cc1	none (no result: bovine MsrA act, MsrA inh, HTR2A ag)
COc1ccc(/C(O)=C2/C(=O)C(=O)N(CCCN3CCOCC3)C2c2ccc(Cl)cc2)cc1 (stereo not given)	MsrA inh 6.8 | MsrA inh confirm inactive
CCOc1cccc(/C=N/N2C(C)CCCC2C)c1O (stereo not given)	none
NC(=S)N/N=C/c1c[nH]c2ccccc12	MsrA inh 6.5 | MsrA inh confirm inactive
Cc1nc2cc(-c3sccc3-n3cccc3)nn2c(C)c1C	MsrA inh 8.2 | MsrA inh confirm 7.1
NC(=O)c1ccsc1NC(=O)c1coc2ccccc2c1=O	MsrA inh 4.7 | MsrA inh confirm inactive
CCN(CC)c1nc(N)c2c(N)n(-c3ccccc3C)c(=S)c(C#N)c2c1C#N	MsrA inh 8.0 | MsrA inh confirm 9.3
CN1/C(=C\C(=O)COC(=O)c2ccc(O)cc2)C(C)(C)c2ccccc21	MsrA inh 5.2 | MsrA inh confirm inactive
CCC1(CC)NC(=S)NC1=S	none
COc1ccc2cc(S(=O)(=O)c3ccccc3)c(=O)oc2c1	MsrA inh 5.3 | MsrA inh confirm inactive
COC(=O)Cc1ccc(NC(=S)N2CCN(c3ccc(OC)cc3)CC2)cc1	none
O=C(O)c1ccc(NC2=C/C(=N/S(=O)(=O)c3cccs3)c3ccccc3C2=O)cc1	MsrA inh 62 | MsrA inh confirm 66
Cc1cc(C)c2nc(NNC(=O)c3ccc(S(=O)(=O)N4CCCC(C)C4)cc3)sc2c1 (stereo not given)	none
COc1ccc(/C=N/N=C2/NC(=O)CC(C(=O)O)S2)cc1 (stereo not given)	MsrA inh 5.0 | MsrA inh confirm inactive
CN(CCO)c1cccc2c1S(=O)(=O)N(Cc1cn(Cc3ccc(F)cc3)nn1)Cc1ccccc1O2	none (no result: bovine MsrA act, MsrA inh, HTR2A ag)
Cc1ccc(/C=N/NC(=O)c2nnn(-c3nonc3N)c2C(C)C)o1	MsrA inh 4.8 | MsrA inh confirm 4.8
COc1ccc(OC)c(NC(=S)N(CCc2c(C)[nH]c3ccccc23)Cc2cccs2)c1	none
Cc1ccc(N2CCN(CC(O)COc3ccc([N+](=O)[O-])cc3)CC2)cc1 (stereo not given)	none
COc1ccc(CCNC(=O)c2ccc(Cl)cc2)cc1OC	none
O=C(O)COc1ccccc1C=NNC(=O)c1ccc(NS(=O)(=O)c2cccs2)cc1	MsrA inh 5.9 | MsrA inh confirm inactive
COC(=O)[C@H]1C[C@]2(C(C=C(C)C)S(=O)(=O)c3ccccc3)c3ccccc3N[C@H]2N1 (stereo not given in full)	none (no result: bovine MsrA act, MsrA inh, HTR2A ag)
O=c1cc(-c2ccco2)oc2ccccc12	none
CS(=O)(=O)Nc1ccc(-c2cn3cccnc3n2)cc1	MsrA inh 4.8 | MsrA inh confirm inactive
CCn1c(=NC(=O)c2ccco2)sc2cccc(F)c21	MsrA inh 4.9 | MsrA inh confirm inactive
CCOCC(=O)NC(=O)N1C[C@H]2CON(C)[C@H]2C[C@H]1c1ccc(OC)cc1	none (no result: bovine MsrA act, MsrA inh, HTR2A ag)
CN1CCCN(S(=O)(=O)c2ccc3c(c2)n(C)c(=O)c(=O)n3C)CC1	none (no result: bovine MsrA act, MsrA inh, HTR2A ag)
O=C(O)COc1ccccc1/C=N/NC(=O)/C(=C\c1ccc2c(c1)OCO2)NC(=O)c1ccccc1	MsrA inh 5.5 | MsrA inh confirm inactive
Cc1ccc(S(=O)(=O)Nc2nc3c(s2)C(=O)CC(C)(C)C3)cc1	MsrA inh 6.7 | MsrA inh confirm inactive
CCCCNC(=O)NCC1CCN(Cc2ccc(OC)cc2)CC1	none (no result: bovine MsrA act, MsrA inh, HTR2A ag)
Oc1ccc(/C=N/Nc2ccc(Cl)nn2)cc1O	MsrA inh 4.9 | MsrA inh confirm inactive
